Shown is part of a subset that was picked to be rich in the strongest signals.
Assays:
Experiment in all cases: glycan array binding signal (z-score within array); higher = stronger binding
Settings in all cases: glycan notation: IUPAC condensed, linker removed
Gal3S6S(b1-4)GlcNAc = molecular target: Gal3S6S(b1-4)GlcNAc
Method in brief: (§1)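 Glycan array binding is given as a within-array Z-score, which can be read as non-binding when negative. The arrays, 3228 of them, came from the Consortium for Functional Glycomics database and were retained only where the protein sequence was available. Z-scores were averaged across arrays of the same protein sequence at different concentrations or buffers and across linkers.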

Gal6S(b1-4)GlcNAc6S = molecular target: Gal6S(b1-4)GlcNAc6S
Method in brief: as §1

[1] = molecular target: Glc(a1-4)Glc(a1-4)Glc(a1-4)Glc
Method in brief: as §1

GlcA(b1-3)GlcNAc = molecular target: GlcA(b1-3)GlcNAc
Method in brief: as §1

[2] = molecular target: GlcA3S(b1-3)Gal(b1-4)GlcNAc(b1-2)Man
Method in brief: as §1

[3] = molecular target: GlcNAc(a1-4)Gal(b1-3)GlcNAc
Method in brief: as §1

[4] = molecular target: GlcNAc(a1-4)Gal(b1-4)GalNAc
Method in brief: as §1

[5] = molecular target: GlcNAc(a1-4)Gal(b1-4)GlcNAc
Method in brief: as §1

[6] = molecular target: GlcNAc(a1-4)Gal(b1-4)GlcNAc(b1-3)Gal(b1-4)Glc
Method in brief: as §1

[7] = molecular target: GlcNAc(a1-4)Gal(b1-4)GlcNAc(b1-3)Gal(b1-4)GlcNAc
Method in brief: as §1

[8] = molecular target: GlcNAc(a1-4)Gal(b1-4)GlcNAc(b1-3)Gal(b1-4)GlcNAc(b1-3)Gal(b1-4)GlcNAc
Method in brief: as §1

[9] = molecular target: GlcNAc(a1-4)Gal(b1-4)GlcNAc(b1-3)Gal(b1-4)[Fuc(a1-3)]GlcNAc(b1-3)Gal(b1-4)[Fuc(a1-3)]GlcNAc
Method in brief: as §1

[10] = molecular target: GlcNAc(b1-3)[GlcNAc(b1-6)]Gal(b1-4)GlcNAc
Method in brief: as §1

[11] = molecular target: GlcNAc(b1-6)Gal(b1-4)GlcNAc
Method in brief: as §1

Kdn(a2-3)Gal(b1-3)GlcNAc = molecular target: Kdn(a2-3)Gal(b1-3)GlcNAc
Method in brief: as §1

[12] = molecular target: Man(a1-2)Man(a1-3)[Man(a1-2)Man(a1-6)]Man(a1-6)[Man(a1-2)Man(a1-2)Man(a1-3)]Man(b1-4)GlcNAc(b1-4)GlcNAc
Method in brief: as §1

[13] = molecular target: Neu5Ac(a2-3)Gal(b1-3)GlcNAc(b1-2)[Neu5Ac(a2-3)Gal(b1-3)GlcNAc(b1-4)]Man(a1-6)[Neu5Ac(a2-3)Gal(b1-3)GlcNAc(b1-2)Man(a1-3)]Man(b1-4)GlcNAc(b1-4)GlcNAc
Method in brief: as §1

[14] = molecular target: Neu5Ac(a2-3)Gal(b1-3)[Fuc(a1-4)]GlcNAc(b1-3)Gal(b1-4)[Fuc(a1-3)]GlcNAc
Method in brief: as §1

[15] = molecular target: Neu5Ac(a2-3)Gal(b1-4)GlcNAc(b1-2)Man(a1-3)[Neu5Ac(a2-6)Gal(b1-4)GlcNAc(b1-2)Man(a1-6)]Man(b1-4)GlcNAc(b1-4)GlcNAc
Method in brief: as §1

[16] = molecular target: Neu5Ac(a2-3)Gal(b1-4)GlcNAc(b1-3)Gal(b1-4)GlcNAc(b1-3)GalNAc
Method in brief: as §1

[17] = molecular target: Neu5Ac(a2-3)Gal6S(b1-4)GlcNAc
Method in brief: as §1

Neu5Ac(a2-6)Gal = molecular target: Neu5Ac(a2-6)Gal
Method in brief: as §1

[18] = molecular target: Neu5Ac(a2-8)Neu5Ac(a2-3)[GalNAc(b1-4)]Gal(b1-4)Glc
Method in brief: as §1

[19] = molecular target: Neu5Gc(a2-3)Gal(b1-4)GlcNAc
Method in brief: as §1

[20] = molecular target: Neu5Gc(a2-6)Gal(b1-4)GlcNAc
Method in brief: as §1

[21] = molecular target: Neu5Gc(a2-8)Neu5Ac(a2-3)Gal(b1-4)GlcNAc
Method in brief: as §1

[22] = molecular target: Neu5Gc(a2-8)Neu5Gc(a2-3)Gal(b1-4)GlcNAc(b1-3)Gal(b1-4)GlcNAc
Method in brief: as §1

B1: rEtpA (Escherichia coli) (protein)
chain: MNRIYKLKFDKRRNELVVVSEITTGVGNAKATGSVEGEKSPRRGVRAMALSLLSGMMIMAHPAMSANLPTGGQIVAGSGSIQTPSGNQMNIHQNSQNMVANWNSFDIGKGNTVQFDQPSSSAVALNRVVGGGESQIMGNLKANGQVFLVNPNGVLFGEGASVSTSGFVASTRDIKNDDFMNRRYTFSGGQKAGAAIVNQGELTTNAGGYIVLAADRVSNSGTIRTPGGKTVLAASERITLQLDNGGLMSVQVTGDVVNALVENRGLVSARDGQVYLTALGRGMLMNTVLNVSGVVEASGMHRQDGNIVLDGGDSGVVHLSGTLQADNASGQGGKVVVQGKNILLDKGSNITATGGQGGGEVYVGGGWQGKDSNIRNADKVVMQGGARIDVSATQQGNGGTAVLWSDSYTNFHGQISAKGGETGGNGGRVETSSHGNLQAFGTVSASAKKGKAGNWLLDSADITIVNGSNVSKTETTQSPPHTQFAPTAAGSAVSNTSINNRLNNGTSVTILTHRTRTGTAQGGNITVNAAINKSNGSDVNLTLQAGGNITVNNSITSTEGKLNVNLSGARTSNGSITISNNANITTNGGDITVGTTNTSNRVNISINNTTLNASNGNIQLTGTGTDSGILFAGNNRLTASNIALTGNSTSGNAINLTGTATLNATNNITLTGSSTSGNAINLKGNNTLTASNITLTGESTSGNAINLTDTTGTTTLNATNNITMQGTRVQIKHSNITAGNFALNATVAGSEISNTTLTATNNINLAAKTNSASSGVYLKDARITSTNGSITANGTATANGKATHLDGNVTLNASNGRIKLTGNGHGSASGILFAGNNRLTASNIALTGNSTSGNAINLTGTATLNATNDITLTGSSTSGNAINLTGTATLNATNNITLTGSSTSGNAINLKGNNTLTASNITLTGESTSGNAINLTDTTGTTTLNATNNITMQGTRVQIKHSNITAGNFALNATVAGSEISNTTLTATNNINLAAKTNSASSGVYLKDARITSTNGSITANGTATANGKATHLDGNVTLNASNGRIKLTGNGHGSASGILFAGNNRLTASNIALTGNSTSGNAINLTGTATLNATNDITLTGSSTSGNAINLTGTATLNATNNITLTGSSTSGNAINLKGNNTLTASNITLTGESTSGNAINLTDTTGTTTLNATNNITMQGTRVQIKHSNITAGNFALNATVAGSEISNTTLTATNNINLAAKTNSASSGVYLKDARITSTNGSITANGTATANGKATHLDGNVTLNASNGRIKLTGNGHGSASGILFAGNNRLTASNIALTGNSTSGNAINLTGTATLNATNDITLTGSSTSGNAINLTGTATLNATNNITLTGSSTSGNAINLKGNNTLTASNITLTGESTSGNAINLTDTTGTTTLNATNNITMQGTRVQIKHSNITAGNFALNATVAGSEISNTTLTATNNINLAAKTNSASSGVYLKDARITSTNGSITTNGTATANGKATHLDGNVTLNASNGRIKLTGNGHGSASGILFAGNNRLTASNIALTGNSTSGNAINLTGTATLNATNDITLTGSSTSGNAINLTGTATLNATNNITLTGSSTSGNAINLKGNNTLTASNITLTGESTSGNAINLTDTTGTTTLNATNNITMQGTRVQIKHSNITAGNFALNATVAGSEISNTTLTATNNINLAAKTNSASSGVYLKDARITSTNGSITANGTAPANDNATYLDGNVTLNASNGSIKLTGNGNGSTSGILFAGNNTLTASNITLTGNSEVYWQKLGPEQKLISEEDLNSAVDHHHHHH
glycan array binding signal (z-score) (Gal3S6S(b1-4)GlcNAc): -0.028 | glycan array binding signal (z-score) (Gal6S(b1-4)GlcNAc6S): 0.353 | glycan array binding signal (z-score) [1]: 1.05 | glycan array binding signal (z-score) (GlcA(b1-3)GlcNAc): -0.337 | glycan array binding signal (z-score) [2]: -0.154 | glycan array binding signal (z-score) [3]: 2.45 | glycan array binding signal (z-score) [4]: 10.8 | glycan array binding signal (z-score) [5]: 5.29 | glycan array binding signal (z-score) [6]: 4.48 | glycan array binding signal (z-score) [7]: 7.75 | glycan array binding signal (z-score) [8]: 10.9 | glycan array binding signal (z-score) [9]: 6.35 | glycan array binding signal (z-score) [10]: -0.354 | glycan array binding signal (z-score) [11]: -0.395 | glycan array binding signal (z-score) (Kdn(a2-3)Gal(b1-3)GlcNAc): 0.581 | glycan array binding signal (z-score) [12]: -0.275 | glycan array binding signal (z-score) [13]: -0.163 | glycan array binding signal (z-score) [14]: -0.21 | glycan array binding signal (z-score) [15]: -0.305 | glycan array binding signal (z-score) [16]: -0.38 | glycan array binding signal (z-score) [17]: 0.188 | glycan array binding signal (z-score) (Neu5Ac(a2-6)Gal): 8.28 | glycan array binding signal (z-score) [18]: 0.026 | glycan array binding signal (z-score) [19]: -0.194 | glycan array binding signal (z-score) [20]: 0.192 | glycan array binding signal (z-score) [21]: -0.108 | glycan array binding signal (z-score) [22]: -0.353

Reference: the supplement of paper PMC8728848
